{
  "source": "PubChem BioAssay (NCATS)",
  "note": "Records with an inconclusive call do not appear. Unmarked numbers belong to inactive results. Calls of active or inactive are those of the source. Calls come from the whole dose curve; as a rule, active = well fitted inhibition curve with a large enough effect; inconclusive = small, poorly fitted or top-dose-only effect; inactive = flat fitted curve, though single readings scatter. % is set by controls: 0 for no effect and ±100 for the full control effect.",
  "data": [
    {"biological_target": "Ubiquitin carboxyl-terminal hydrolase 1 (Homo sapiens) (UniProt O94782)", "sequence (O94782 whole entry, looked up)": "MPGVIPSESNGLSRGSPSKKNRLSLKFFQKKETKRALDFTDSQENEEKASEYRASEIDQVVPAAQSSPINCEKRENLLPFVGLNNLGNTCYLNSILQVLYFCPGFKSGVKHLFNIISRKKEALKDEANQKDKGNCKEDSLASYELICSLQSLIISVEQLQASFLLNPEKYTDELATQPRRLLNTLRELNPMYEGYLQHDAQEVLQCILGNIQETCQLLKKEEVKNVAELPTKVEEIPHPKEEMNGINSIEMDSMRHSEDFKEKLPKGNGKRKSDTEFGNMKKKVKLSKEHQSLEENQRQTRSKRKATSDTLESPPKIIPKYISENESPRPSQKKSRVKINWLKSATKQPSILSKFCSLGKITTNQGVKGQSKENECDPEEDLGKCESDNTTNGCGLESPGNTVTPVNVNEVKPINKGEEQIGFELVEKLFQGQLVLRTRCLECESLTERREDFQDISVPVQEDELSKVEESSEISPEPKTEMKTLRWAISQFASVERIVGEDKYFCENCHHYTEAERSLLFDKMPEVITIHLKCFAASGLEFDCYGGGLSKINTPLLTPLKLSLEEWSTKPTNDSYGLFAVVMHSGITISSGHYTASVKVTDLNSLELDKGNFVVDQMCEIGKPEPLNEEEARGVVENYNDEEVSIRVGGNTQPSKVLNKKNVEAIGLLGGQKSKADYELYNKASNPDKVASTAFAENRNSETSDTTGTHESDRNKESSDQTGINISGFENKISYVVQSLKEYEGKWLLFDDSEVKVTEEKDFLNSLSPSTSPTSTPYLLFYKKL", "experiment": "Inhibitors of USP1/UAF1: Pilot qHTS (AID 504865);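 note: rhodamine fluorescence freed from ubiquitin-rhodamine substrate followed over time; top concentration of the series differs between compounds; nearly all actives have a fitted effect of over 35% in size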", "conditions": "purified USP1/UAF1, Ub-rhodamine cleavage fluorescence; series mostly up to 114 µM; activity change, negative = inhibition: at the top concentration", "in_short": "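Kinetic fluorescence assay: 1nM USP1/UAF1, 15 min compound preincubation, then 150nM Ub-Rho; 480/540 nm.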", "values": [
      {"smiles": "O=C(NCNC(=O)NC1C(=O)NC(=O)N1CO)NC1C(=O)NC(=O)N1CO", "note": "(centres undefined)", "activity change, negative = inhibition": "-9.22%"},
      {"smiles": "CC(C)(O)C1C2OC(=O)C1C1(O)CC3OC34C(=O)OC2C14C", "note": "(centres undefined)", "activity change, negative = inhibition": "-3.79%"},
      {"smiles": "CCCCNCC(O)c1ccc(O)cc1", "note": "(centres undefined)", "activity change, negative = inhibition": "-4.22%"},
      {"smiles": "CCON=O", "activity change, negative = inhibition": "-0.412%"},
      {"smiles": "CC(=O)OC1CN2CCC1CC2", "note": "(centres undefined)", "activity change, negative = inhibition": "2.7%"},
      {"smiles": "CN1[C@@H]2CC[C@H]1CC(OC1c3ccccc3CCc3ccccc31)C2", "note": "(some centres undefined)", "activity change, negative = inhibition": "-14.8% [at 54.9 µM]"},
      {"smiles": "CN1CCCC(=C(c2cccs2)c2cccs2)C1", "activity change, negative = inhibition": "-4.47%"},
      {"smiles": "Oc1cc(Cl)c(Cl)cc1Cl", "activity change, negative = inhibition": "-13.5%"},
      {"smiles": "CNC1(c2ccccc2Cl)CCCCC1=O", "note": "(centres undefined)", "Potency": "inactive"},
      {"smiles": "CC[N+](C)(CC)CCOC(=O)C(O)(c1ccccc1)c1ccccc1", "activity change, negative = inhibition": "-9.82%"},
      {"smiles": "CCOc1ccc2c3c1O[C@H]1[C@@H](O)C=C[C@H]4[C@@H](C2)N(C)CC[C@@]341", "activity change, negative = inhibition": "-8.08%"},
      {"smiles": "CCC1(c2ccccc2)C(=O)NC(=O)N(C(=O)c2ccccc2)C1=O", "note": "(centres undefined)", "activity change, negative = inhibition": "0.385%"},
      {"smiles": "O=[N+]([O-])c1cc(I)c(O)c(I)c1", "activity change, negative = inhibition": "-12.5%"},
      {"smiles": "C[N+]1(C)CCCCC1COC(=O)C(O)(c1ccccc1)c1ccccc1", "note": "(centres undefined)", "activity change, negative = inhibition": "-2.24%"},
      {"smiles": "C=CCN1CC[C@]23c4c5ccc(O)c4O[C@H]2[C@@H](O)C=C[C@H]3[C@H]1C5", "activity change, negative = inhibition": "-6.13%"},
      {"smiles": "ClC1C(Cl)C(Cl)C(Cl)C(Cl)C1Cl", "note": "(centres undefined)", "Potency": "inactive"},
      {"smiles": "FC(F)OC(F)(F)C(F)Cl", "note": "(centres undefined)", "activity change, negative = inhibition": "3.21%"},
      {"smiles": "C/C(=C\\c1csc(C)n1)[C@@H]1C[C@@H]2O[C@]2(C)CCC[C@H](C)[C@H](O)[C@@H](C)C(=O)C(C)(C)[C@@H](O)CC(=O)O1", "activity change, negative = inhibition": "-5.95%"},
      {"smiles": "CN1C2CCC1CC(OC(c1ccccc1)c1ccc(Cl)cc1)C2", "note": "(centres undefined)", "activity change, negative = inhibition": "-12%"},
      {"smiles": "CCN(CC)C(=O)/C(Cl)=C(\\C)OP(=O)(OC)OC", "activity change, negative = inhibition": "0.697%"},
      {"smiles": "O=c1[nH]c(=O)n(Cl)c(=O)n1Cl", "activity change, negative = inhibition": "-5.17%"},
      {"smiles": "c1cc2c(c(NC3=NCCN3)c1)CCCC2", "activity change, negative = inhibition": "-6.05%"},
      {"smiles": "COc1ccc2c3c1O[C@H]1C(=O)CC[C@H]4[C@@H](C2)N(C)CC[C@]314", "activity change, negative = inhibition": "-8.03%"},
      {"smiles": "O=C(CS(=O)C(c1ccccc1)c1ccccc1)NO", "note": "(centres undefined)", "activity change, negative = inhibition": "-0.504%"},
      {"smiles": "CCCC(C)C1(CC)C(=O)NC(=O)NC1=O", "note": "(centres undefined)", "activity change, negative = inhibition": "-0.514%"},
      {"smiles": "CNC(C)C(O)c1ccc(O)cc1", "note": "(centres undefined)", "activity change, negative = inhibition": "-5.02%"},
      {"smiles": "C#CC(C)(O)CC", "note": "(centres undefined)", "activity change, negative = inhibition": "-6.99%"},
      {"smiles": "O=C(NC(=O)c1c(F)cccc1F)Nc1ccc(Cl)c(Oc2ncc(C(F)(F)F)cc2Cl)c1", "activity change, negative = inhibition": "-7.63%"},
      {"smiles": "CCCC(C)(COC(N)=O)COC(=O)NC1CC1", "note": "(centres undefined)", "activity change, negative = inhibition": "-12%"},
      {"smiles": "Cn1sc(Cl)cc1=O", "activity change, negative = inhibition": "-0.0824%"},
      {"smiles": "CCC(=O)O[C@@](Cc1ccccc1)(c1ccccc1)[C@@H](C)CN(C)C", "activity change, negative = inhibition": "3.33% [at 54.9 µM]"},
      {"smiles": "CCC1(c2ccccc2)C(=O)NC(=O)N(C)C1=O", "note": "(centres undefined)", "activity change, negative = inhibition": "-6.05%"},
      {"smiles": "Clc1ccccc1Cl", "activity change, negative = inhibition": "-0.849%"},
      {"smiles": "C=CCC1(C(C)CCC)C(=O)N=C(S)NC1=O", "note": "(centres undefined)", "activity change, negative = inhibition": "-0.652%"},
      {"smiles": "CNC(=O)OCC[N+](C)(C)C", "activity change, negative = inhibition": "-1.36%"},
      {"smiles": "COC([CH2][Hg])CNC(=O)c1ccccc1OCC(=O)O", "note": "(centres undefined)", "activity change, negative = inhibition": "-5.23%"},
      {"smiles": "Clc1ccc(C2(Cn3cncn3)OCCO2)c(Cl)c1", "activity change, negative = inhibition": "-4.41%"},
      {"smiles": "Clc1ccc(Cl)cc1", "activity change, negative = inhibition": "2.03%"},
      {"smiles": "CN1c2ccccc2C(NCCCCCCC(=O)O)c2ccc(Cl)cc2S1(=O)=O", "note": "(centres undefined)", "activity change, negative = inhibition": "-7.33%"}
    ]}
  ]
}
